Test system: not listed separately
Experiment: binders of probe aHhip on microarray, primary screen, stem cell growth factor project, biochemical, small-molecule microarray, fluorescence 635/667 (AID 1087);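 also: score merges spot fluorescence at 667nm with spot signal to noise ratio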
Details: higher = more signal

First: COc1ccc(-c2ccccc2[C@@H]2N[C@H](C(=O)O)CC[C@H]2C)cc1
Second: COc1ccc([Si](C)(C)[C@H]2[C@H](CC(=O)N(CCO)Cc3ccccc3)O[C@@]3(C(=O)N(C)c4ccccc43)[C@@H]2C)cc1
The composite z-score of the first is higher: -0.134 for the first, -0.21 for the second.

Going from `CCOC(=O)C[C@H]1[C@H](OC(=O)c2cc3ccccc3oc2=O)[C@@H](NC(=O)C2CCCCC2)c2cc(OCCCO)ccc2N1C(=O)c1ccc2ccccc2n1` to `C=CCNC(=O)[C@@H]1[C@H]2C(=O)O[C@H](c3ccccc3)[C@H](c3ccccc3)N2[C@H](c2ccc(OCCO)cc2)[C@@]12C(=O)N(C(=O)OCCOC)c1ccc(C#CC3(O)CCCCCC3)cc12`, the composite z-score falls from -0.0645 to -0.322.

Compared with `NC(=O)NCC#Cc1ccc2c(c1)[C@]1(C(=O)N2)[C@H](C(=O)N2CCCCCCC2)[C@H]2C(=O)O[C@H](c3ccccc3)[C@H](c3ccccc3)N2[C@@H]1c1ccccc1OCCO`, `COC(=O)C(CC#Cc1ccc2c(c1)[C@]1(C(=O)N2)[C@H](C(=O)N2CCCCCCC2)[C@H]2C(=O)O[C@H](c3ccccc3)[C@H](c3ccccc3)N2[C@@H]1c1ccc(O)cc1)C(=O)OC` is lower in composite z-score: 0.526 for the first, -0.306 for the second.

Going from `Cc1ccc(N2C(=O)c3ccccc3[C@@H](C(=O)NCc3ccccc3)[C@@H]2c2ccc(CO)cc2)nc1` to `CCOC(=O)C1=CC[C@@H](c2ccc(-c3ccc(OCc4ccccc4)cc3)c(OC)c2)N(S(=O)(=O)c2ccc(C)cc2)[C@H]1c1ccccc1`, the composite z-score rises from 0.0807 to 0.314.

First: COc1ccc([Si](C)(C)[C@@H]2[C@@H](CCO)O[C@]3(C(=O)N(Cc4ccc(NC(=O)[C@H](C)O)cc4)c4ccccc43)[C@H]2C)cc1
Second: COC(=O)[C@@]1(Cc2ccc(OC)cc2)[C@H]2c3cc(C(=O)N(C)C)n(Cc4ccc(C)c(F)c4F)c3C[C@H]2CN1C(=O)c1ccccc1
The composite z-score of the first is lower: -0.0618 for the first, 0.21 for the second.

First: CC1CC/C=C\[C@H]2OC34C=CCN(Cn5nnc6ccccc65)C(=O)[C@H]3N(C(C)CO)C(=O)[C@@H]4C2C(=O)O1 (some centres undefined)
Second: CO[C@H]1COC(=O)[C@H](CCSC)NC(=O)CC=C[C@@H](C)COC(=O)[C@@H](OCc2ccccc2)C=C[C@@H]1C
The composite z-score of the first is higher: 0.0373 for the first, -0.0047 for the second.

First: C=CCOC(=O)[C@@H]1[C@H]2C(=O)O[C@H](c3ccccc3)[C@H](c3ccccc3)N2[C@H](c2ccc(OCCOC(=O)[C@H]3C[C@H]4C(=O)N[C@@H](CCCCNC(C)=O)C(=O)N4[C@H]3c3ccc(O)cc3)cc2)[C@@]12C(=O)Nc1ccc(I)cc12
Second: COCCOC(=O)N1C(=O)[C@@]2(c3cc(C#CCNC(N)=O)ccc31)[C@H](c1ccc(OCCO)cc1)N1[C@H](c3ccccc3)[C@H](c3ccccc3)OC(=O)[C@H]1[C@@H]2C(=O)N1CCCCCCC1
The composite z-score of the first is lower: 0.158 for the first, 0.167 for the second.

Compared with `O=[N+]([O-])c1ccc(C[n+]2ccc3ccc(O)cc3c2)o1`, `C=C[C@H](OC)[C@@H](OC(=O)Nc1ccc(SC)cc1)c1ccc(O)c(F)c1` is higher in composite z-score: -0.411 for the first, 0.109 for the second.

First: COCCOC(=O)N1C(=O)[C@@]2(c3cc(C#CC4=CCCCC4)ccc31)[C@H](C(=O)NC[C@H](O)c1ccccc1)[C@H]1C(=O)O[C@H](c3ccccc3)[C@H](c3ccccc3)N1[C@@H]2c1ccccc1OCCO
Second: COCCOC(=O)N1C(=O)[C@@]2(c3ccccc31)[C@H](C(=O)N1CCc3cc(OC)c(OC)cc3C1)[C@H]1C(=O)O[C@H](c3ccccc3)[C@H](c3ccccc3)N1[C@@H]2c1ccccc1OCCO
The composite z-score of the first is higher: 0.259 for the first, 0.251 for the second.

Going from `CCCC=C(CCC)[C@@H](NS(=O)(=O)c1ccc(-c2ccccc2)cc1)c1ccc(C(=O)OC)cc1` to `CC(C)=C1C(=O)C(c2ccccc2)=C2CN3C(=O)N(CCc4ccccc4)C(=O)[C@]3(Cc3ccccc3)[C@H]21`, the composite z-score falls from -0.0994 to -0.112.

Going from `CCOC(=O)[C@H]1C/C=C/C[C@H](C(=O)OCC)C(=O)O[C@H]2[C@@H](OC)O[C@H](CO)[C@@H](OC(=O)Nc3ccc(Br)cc3)[C@@H]2OC1=O` to `CO[C@H]1COC(=O)CC=C[C@H](C)COC(=O)[C@@H](OCc2ccccc2)C=C[C@@H]1C`, the composite z-score falls from -0.0613 to -0.12.

Compared with `CN(C)c1ccc(C(O)C2C=CC3C(=O)NC(=O)C3N2Nc2ccc(Cl)cc2Cl)cc1` (centres undefined), `COCCOC(=O)N1C(=O)[C@@]2(c3cc(C#CCC(C(=O)OC)C(=O)OC)ccc31)[C@H](C(=O)N1CCN(c3ncccn3)CC1)[C@H]1C(=O)O[C@H](c3ccccc3)[C@H](c3ccccc3)N1[C@@H]2c1ccc(O)cc1` is lower in composite z-score: 0.0677 for the first, 0.0623 for the second.

Compound `[N-]=[N+]=NCc1ccccc1C[C@@]1(C(=O)N2CCOCC2)N=C(c2ccc(OCCCO)cc2)O[C@@H]1c1ccccc1N=[N+]=[N-]` has a composite z-score of -0.146.

Test system: PRMT1 (protein arginine N-methyltransferase 1)
Experiment: PRMT1 binders on small-molecule microarrays, primary screen, biochemical, small-molecule microarray, 635 nm fluorescence (AID 1088);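 also: binding of Prmt1 protein to compounds spotted on small-molecule microarray slides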
Details: small-molecule microarray binding, higher = more signal

Going from `CO[C@@H]1COC(=O)CC=C[C@@H](C)[C@H](OC)COC(=O)CC=C[C@H]1C` to `CO[C@H]1COC(=O)[C@H](CCSC)NC(=O)CC=C[C@@H](C)COC(=O)[C@@H](OCc2ccccc2)C=C[C@@H]1C`, the composite z-score rises from -0.0399 to 1.13.

Going from `O=C1O[C@H](c2ccccc2)[C@H](c2ccccc2)N2[C@H]1[C@@H](C(=O)Nc1nc3ccccc3s1)[C@]1(C(=O)Nc3ccc(C#CC4(O)CCCCCC4)cc31)[C@H]2c1ccc(O)cc1` to `O=C1O[C@H](c2ccccc2)[C@H](c2ccccc2)N2[C@H]1[C@@H](C(=O)NC[C@H](O)c1ccccc1)[C@]1(C(=O)Nc3ccc(C#CC4=CCCCC4)cc31)[C@H]2c1ccc(OCCO)cc1`, the composite z-score rises from 1.54 to 1.55.

Going from `O=C1O[C@@H](c2ccccc2)[C@@H](c2ccccc2)N2[C@@H](c3ccccc3OCCO)[C@]3(C(=O)Nc4ccc(C#CC5=CCCCC5)cc43)[C@@H](C(=O)O)[C@H]12` to `NC(=O)NCC#Cc1ccc2c(c1)[C@]1(C(=O)N2)[C@H](C(=O)N2CCCCCCC2)[C@H]2C(=O)O[C@H](c3ccccc3)[C@H](c3ccccc3)N2[C@@H]1c1ccccc1OCCO`, the composite z-score rises from 1.34 to 1.54.

Compared with `O=C1O[C@@H](c2ccccc2)[C@@H](c2ccccc2)N2[C@@H](c3ccc(O)cc3)[C@]3(C(=O)Nc4ccccc43)[C@@H](C(=O)N3CCN(c4ncccn4)CC3)[C@H]12`, `COC(=O)C(CC#Cc1ccc2c(c1)[C@]1(C(=O)N2)[C@H](C(=O)N2CCCCCCC2)[C@H]2C(=O)O[C@H](c3ccccc3)[C@H](c3ccccc3)N2[C@@H]1c1ccc(O)cc1)C(=O)OC` is lower in composite z-score: 1.29 for the first, -1.19 for the second.

Going from `C[N+](C)(C)CCCCNC(=O)[C@@H]1C[C@@H]2C(=O)N3CCC[C@H]3C(=O)N2[C@@H]1c1cccc(OCCO)c1` to `CC(C)N1CC=CC23O[C@@H]4/C=C\CCCOC(=O)C4[C@H]2C(=O)N(CCCCCO)[C@@H]3C1=O` (some centres undefined), the composite z-score falls from 0.869 to -2.15.

Going from `C=CC[C@@]1(C(=O)N2CCOCC2)N=C(c2ccc(OCCCO)cc2)O[C@@H]1c1ccccc1` to `COc1ccc([Si](C)(C)[C@H]2[C@H](CC(=O)N(CCO)Cc3ccccc3)O[C@@]3(C(=O)N(C)c4ccccc43)[C@@H]2C)cc1`, the composite z-score rises from 0.142 to 1.31.

Going from `CCC#CCN(Cc1ccccc1Br)[C@H](/C=C/c1ccccc1)[C@@H](O)Cc1ccccc1` to `Cc1ccc(N2C(=O)c3ccccc3[C@@H](C(=O)NCc3ccccc3)[C@@H]2c2ccc(CO)cc2)nc1`, the composite z-score rises from -0.394 to -0.363.

Going from `O=C(NCc1ccccc1)c1ccc(Br)cc1[N+](=O)[O-]` to `O=[N+]([O-])c1ccc(C[n+]2ccc3ccc(O)cc3c2)o1`, the composite z-score falls from 0.54 to 0.536.

Compared with `O=C1OCC=C[C@H]2OC34C=CCN(Cc5ccccc5)C(=O)[C@H]3N(CCO)C(=O)[C@@H]4[C@@H]12` (some centres undefined), `CC1CC/C=C\[C@H]2OC34C=CCN(Cn5nnc6ccccc65)C(=O)[C@H]3N(C(C)CO)C(=O)[C@@H]4C2C(=O)O1` (some centres undefined) is lower in composite z-score: 0.409 for the first, -0.151 for the second.

Compared with `COc1ccc(-c2ccccc2[C@@H]2N[C@H](C(=O)O)CC[C@H]2C)cc1`, `COc1ccc([Si](C)(C)[C@@H]2[C@@H](CCO)O[C@]3(C(=O)N(Cc4ccc(NC(=O)[C@H](C)O)cc4)c4ccccc43)[C@H]2C)cc1` is higher in composite z-score: -0.408 for the first, 1.47 for the second.

First: CCOC(=O)C[C@H]1[C@H](OC(=O)c2cc3ccccc3oc2=O)[C@@H](NC(=O)C2CCCCC2)c2cc(OCCCO)ccc2N1C(=O)c1ccc2ccccc2n1
Second: C=CCNC(=O)[C@@H]1[C@H]2C(=O)O[C@H](c3ccccc3)[C@H](c3ccccc3)N2[C@H](c2ccc(OCCO)cc2)[C@@]12C(=O)N(C(=O)OCCOC)c1ccc(C#CC3(O)CCCCCC3)cc12
The composite z-score of the first is lower: 1.06 for the first, 1.56 for the second.

Compared with `C=CCOC(=O)[C@@H]1[C@H]2C(=O)O[C@H](c3ccccc3)[C@H](c3ccccc3)N2[C@H](c2ccc(OCCOC(=O)[C@H]3C[C@H]4C(=O)N[C@@H](CCCCNC(C)=O)C(=O)N4[C@H]3c3ccc(O)cc3)cc2)[C@@]12C(=O)Nc1ccc(I)cc12`, `COCCOC(=O)N1C(=O)[C@@]2(c3cc(C#CC4=CCCCC4)ccc31)[C@H](C(=O)NC[C@H](O)c1ccccc1)[C@H]1C(=O)O[C@H](c3ccccc3)[C@H](c3ccccc3)N1[C@@H]2c1ccccc1OCCO` is higher in composite z-score: 1.55 for the first, 1.56 for the second.

First: CCOC(=O)C1=CC[C@@H](c2ccc(-c3ccc(OCc4ccccc4)cc3)c(OC)c2)N(S(=O)(=O)c2ccc(C)cc2)[C@H]1c1ccccc1
Second: CCCC=C(CCC)[C@@H](NS(=O)(=O)c1ccc(-c2ccccc2)cc1)c1ccc(C(=O)OC)cc1
The composite z-score of the first is higher: 1.46 for the first, 0.266 for the second.

Going from `COC(=O)[C@@]1(Cc2ccc(OC)cc2)[C@H]2c3cc(C(=O)N(C)C)n(Cc4ccc(C)c(F)c4F)c3C[C@H]2CN1C(=O)c1ccccc1` to `C=C[C@H](OC)[C@@H](OC(=O)Nc1ccc(SC)cc1)c1ccc(O)c(F)c1`, the composite z-score rises from 0.223 to 1.22.

`CCOC(=O)[C@H]1C/C=C/C[C@H](C(=O)OCC)C(=O)O[C@H]2[C@@H](OC)O[C@H](CO)[C@@H](OC(=O)Nc3ccc(Br)cc3)[C@@H]2OC1=O` showed a composite z-score of 1.54.

— PubChem BioAssay
